# According to PubChem BioAssay (NCATS):
# Values without a mark were called inactive. How the calls were made is not given here.
# Tested on: HIV-1 nucleocapsid protein NCp7 (binding to TG oligonucleotide)
# Test: HIV Nucleocapsid (AID 346);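 further: potency is for inhibitors that block NC binding and lower polarization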
# Conditions: HIV-1 NC / fluorescein-TGTGTGTG probe, fluorescence polarization
# Method in brief: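 Fluorescence polarization binding of 100 nM HIV-1 NC to 10 nM fluorescein-labelled TG4xF oligonucleotide. Buffer was Hepes pH 7.5 with 250mM NaCl, 1uM ZnCl2, TCEP and 2-mercaptoethanol. Compounds were incubated 1 hr at room temperature before the read.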
# Potency means the concentration at half of the fitted maximal effect.
row,Structure (SMILES),Potency [µM]
1,COc1ccc(Oc2ncc3nc(-c4cccc(C#N)c4)c(=O)n(Cc4cccc(OC)c4)c3n2)cc1,> 20
2,Cn1c(=O)c(CCc2ccccc2)nc2cnc(N3CCNCC3)nc21,> 20
3,COc1cccc(-c2nc(NCc3ccc(OC)cc3OC)c3ccccc3n2)c1,> 20
4,COc1ccccc1-c1nc(NCc2cccnc2)c2ccccc2n1,> 20
5,O=C(Nc1cccc(F)c1)N1CCCC2(CCN(C(=O)c3csnn3)CC2)C1,> 20
6,CN(C)C(=O)c1ccc(-c2cc(NCc3cccs3)ncn2)cc1,> 20
7,O=C(c1ccncc1)N1CCC2(CC1)CN(c1ccc(-c3ccccc3)cc1)C2,> 20
8,COc1cccc(Nc2ncc3nc(-c4cc(F)cc(F)c4)c(=O)n(CCC#N)c3n2)c1,> 20
9,COCCn1c(=O)c(-c2ccc(OC)cc2)nc2cnc(N3CCNCC3)nc21,> 20
10,Cc1nc2cnc(N3CCOCC3)nc2n(Cc2cccs2)c1=O,> 20
11,Fc1ccc(Nc2ncncc2-c2ccccc2C(F)(F)F)cc1,> 20
12,CS(=O)(=O)N1CCC[C@@]2(CCN(c3ncccn3)C2)C1,> 20
13,COCC(=O)N1CCC2(CC1)CCN(c1ccccn1)CC2,> 20
14,COc1ccccc1-c1nc(NCCNC(C)=O)c2ccccc2n1,> 20
15,O=c1cnc2cnc(N3CCOCC3)nc2n1CCc1ccccc1,> 20
16,COc1ccccc1-c1ccc2ncnc(NC3CCNCC3)c2c1,> 20
17,CCNc1ncc2nc(CCc3ccccc3)c(=O)n(C[C@H]3CCCO3)c2n1,> 20
18,COc1ccc(C(=O)N2CCC[C@@]3(CCN(Cc4ccccc4)C3)C2)cc1,> 20
19,COc1cccc(-c2ccc3ncnc(NCc4cnc(C)cn4)c3c2)c1,> 20
20,CC(=O)N1CCC[C@@]2(CCN(Cc3cc(C(F)(F)F)cc(C(F)(F)F)c3)C2)C1,> 20

row,Structure (SMILES),Potency [µM]
1,COC(=O)N1CCC2(CCN(Cc3ccc(C#N)cc3)CC2)CC1,> 20
2,COc1ccc(NC(=O)N2CC3(CCN(S(C)(=O)=O)CC3)C2)cc1,> 20
3,N#Cc1ccc(CN2CCCC3(CCN(C(=O)c4ccco4)CC3)C2)cc1,> 20
4,CN(Cc1ccco1)c1nc(-c2cccnc2)nc2ccccc12,> 20
5,COc1cccc(Cn2c(=O)cnc3cnc(N4CCN(C)CC4)nc32)c1,> 20
6,CCNc1ncc2nc(-c3cc(F)cc(F)c3)c(=O)n(CCc3ccccc3)c2n1,> 20
7,N#CCCn1c(=O)c(CCc2ccccc2)nc2cnc(OCc3ccccc3)nc21,> 20
8,COC(=O)N1CCC2(CCN(C(=O)Nc3cccc(C#N)c3)CC2)CC1,> 20
9,Cn1cccc1C(=O)N1CCC2(CCN(C(=O)Nc3cccc(F)c3)CC2)CC1,> 20
10,CCNc1ncc2nc(-c3cccs3)c(=O)n(Cc3cccs3)c2n1,> 20
11,O=C(Nc1cccc(F)c1)N1CC[C@@]2(CCCN(C(=O)c3cnccn3)C2)C1,> 20
12,COCCn1c(=O)cnc2cnc(Nc3cccc(OC)c3)nc21,> 20
13,FC(F)(F)c1ccccc1-c1ccc2ncnc(NC3CCNCC3)c2c1,> 20
14,c1ccc2c(NC3CC3)nc(-c3ccoc3)nc2c1,> 20
15,CC(=O)N1CCC[C@@]2(CCN(Cc3ccccc3)C2)C1,> 20
16,COc1ccc(CNc2ncncc2-c2cccc(C#N)c2)c(OC)c1,> 20
17,COc1ccc(-c2nc3cnc(N4CCN(C)CC4)nc3n(C)c2=O)cc1,> 20
18,COc1ccccc1CNc1ncncc1-c1ccccc1CN(C)C,> 20
19,O=c1cnc2cnc(N3CCNCC3)nc2n1C1CC1,> 20
20,O=S(=O)(c1ccccc1)N1CCC2(CCN(Cc3ccccc3)CC2)CC1,> 20
